According to the OligoGym collection:

Each sequence was assayed against GOLGA1 (assay: pooled miR-30 sensor sort-seq; sequence = guide strand). Details: shRNA.

First: TATGGTCTTATTTTTCTCCAGA
Second: TTTACTTAGTTCCTGCTGCTGG
The sensor-assay potency score (higher = more potent) of the first is lower: -0.384 for the first, 0.484 for the second.

In the case of TATTTTACTTAGTTCCTGCTGC, the sensor-assay potency score (higher = more potent) is reported as 0.934.

The sequences below were run against GORASP1 in the same assay as above. Details: shRNA.

First: TTCCACATCCAGCACATGCCAC
Second: TTCAGTAGTGCCTTCAGGGTGT
The sensor-assay potency score (higher = more potent) of the first is lower: -1.05 for the first, 0.45 for the second.

First: TACACCATCAGCTTCAAGGGCT
Second: TGAAGATGGTTCCACATCCAGC
The sensor-assay potency score (higher = more potent) of the first is higher: 0.394 for the first, -1.37 for the second.

First: TTATACACCATCAGCTTCAAGG
Second: TTATCCTCCAACTTATGGGGGA
The sensor-assay potency score (higher = more potent) of the first is lower: -1 for the first, -0.359 for the second.

First: TGACTTGGAGTTATACACCATC
Second: TCCATGTAGTCACTCTGCCTGG
The sensor-assay potency score (higher = more potent) of the first is higher: -1.14 for the first, -1.3 for the second.

First: AATATTAGCATTGATACCCATT
Second: TAACTCGCTGCACTGGAGGTGG
The sensor-assay potency score (higher = more potent) of the first is lower: -1.46 for the first, -0.397 for the second.

What follows are sequences tested against GP1BA in the same assay as above. Details: shRNA.

Compared with TTTGGTATTGTATACAGCGAGT, TAGAGGATCTCACAGTTGCATA is lower in sensor-assay potency score (higher = more potent): -0.992 for the first, -1.69 for the second.

Going from TTTCAGGTAGAGCTCTTGGAGT to TTGGGGTCCATCTAGGTGGGAA, the sensor-assay potency score (higher = more potent) rises from -0.846 to -0.196.

Compared with ATTTTCAGCATTGTCCTGCAGC, TTTGGCTGTCTAGAGAAGCAGT is lower in sensor-assay potency score (higher = more potent): -0.496 for the first, -0.816 for the second.

Going from TTGACCACAGTCCTTGTGGCAC to TAGTGGATTCTTGTGTTGGATG, the sensor-assay potency score (higher = more potent) falls from -0.461 to -1.15.

Going from AACTTGACCACAGTCCTTGTGG to TATACAGCGAGTTCTCTTGGAG, the sensor-assay potency score (higher = more potent) falls from 0.0455 to -0.385.

Compared with TAGACGGGAAACTTGTCTGAAT, TTCAGCATTGTCCTGCAGCCAG is lower in sensor-assay potency score (higher = more potent): -0.507 for the first, -0.558 for the second.

The sequences below were run against GP6 in the same assay as above. Details: shRNA.

Compared with ATTATTAGGATCACAGCCCCGA, TAGCATCGGTAGGTTCCGCTGT is higher in sensor-assay potency score (higher = more potent): -0.0711 for the first, -0.0169 for the second.

First: TTTGTTGGTAGAGATGAGGTTT
Second: TTGCACAGGCTGATCTTGTTTT
The sensor-assay potency score (higher = more potent) of the first is higher: -0.205 for the first, -0.638 for the second.

Compared with TAGCCCTGTACCATCTCTCGGG, TTTTACACTAAGGAAAATGAAT is lower in sensor-assay potency score (higher = more potent): -0.328 for the first, -1.19 for the second.

Compared with TTCGTTTGTGAATGAGACGGTC, TTGTTTTCTAATGTGAAGGGAA is lower in sensor-assay potency score (higher = more potent): 0.0865 for the first, -0.126 for the second.

First: TTTTGAGACAAAGTCAGGCTTC
Second: TATTTTTTGAGACAAAGTCAGG
The sensor-assay potency score (higher = more potent) of the first is higher: 0.424 for the first, -1.21 for the second.

These sequences were tested against GPAA1 in the same assay as above. Details: shRNA.

Going from TAGCGCTGCCAGGAAGAGCTGC to TATAGCGCTCGTGGGTCTCATC, the sensor-assay potency score (higher = more potent) falls from -1.02 to -1.61.

First: TTTCCGGGAGAAACTCTGCGTG
Second: TTCTCCGACATGTAAGTGCGCT
The sensor-assay potency score (higher = more potent) of the first is higher: -0.575 for the first, -0.864 for the second.

Sequence TTGAGGCGCAGCACTAGGCGGG has a sensor-assay potency score (higher = more potent) of -0.543.
